# In all, about 410,000 compounds went through this assay and about 3,100 (0.76%) were called active. Calls come from the whole dose curve; as a rule, active = well fitted cell-killing curve with a large enough effect; inactive = no such curve, though single readings can be large or run the other way. The list comes from a sample in which actives are over-represented; it also holds similar structures and randomly drawn compounds. Entries that show only a call come without a potency.
# Test: qHTS for Inhibitors of TGF-b: Cytotox Counterscreen
# Conditions: HepG2 CAGA-GFP viability, ATP luminescence, 18 h; series mostly up to 46.1 µM
# Outline: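 CellTiter-Glo luminescence gave cytotoxicity after 18 hours at 37 degrees C. The cells were HepG2 CAGA-GFP in 1% FBS DMEM, stimulated with 500 pg/mL TGF-beta after compound addition. %Activity was normalised to no-cell wells (complete cell-killing) and DMSO (no toxicity), and curves were fitted and classified.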
# Potency is the fitted concentration of half-maximal effect.
row,Compound,Potency
1,O=C(Nc1ccccc1C(F)(F)F)c1nc(S(=O)(=O)Cc2ccccc2F)ncc1Cl,inactive
2,CCOC(=O)C1CCC(CN(Cc2ccc(OC)cc2)S(=O)(=O)c2ccc(F)c(C(=O)Nc3cc(C)ccc3C)c2)CC1 (stereo unspecified),inactive
3,O=C(O)CCS(=O)(=O)c1ccc(-c2ccccc2)cc1,inactive
4,Cc1ccccc1CN1CCC(CNC(=O)c2c(C)oc3ncnc(N4CCCCC4)c23)CC1,inactive
5,CCN(CC)/[N+]([O-])=N/OCOC(=O)Cc1c(C)n(C(=O)c2ccc(Cl)cc2)c2ccc(OC)cc12,inactive
6,Cc1ccc(CCNC(=O)c2ccc(CS(=O)(=O)Cc3cccc(C)c3)o2)cc1,inactive
7,CCOCCCNC(=O)c1c(NC(=O)c2nc(SC)ncc2Cl)sc2c1CCCC2,inactive
8,COc1cc(OC)c(NC(=O)c2cnc(N3CCCC3)nc2C)cc1Cl,inactive
9,Cc1nnc(N2CCCC(C(=O)NCCN(C)C)C2)c2nn(-c3ccccc3)c(C)c12 (stereo unspecified),inactive
10,Cc1ccc(F)cc1S(=O)(=O)N1CCC(c2nc3ccccc3s2)CC1,inactive
11,FC(F)(F)c1cc(Nc2nc3ccccc3c3nncn23)ccc1Cl,inactive
12,c1ccc2[nH]c(-c3nc4ccccc4[nH]3)nc2c1,10 µM (active)
13,CCS(=O)(=O)c1ncc(N(Cc2ccc(F)cc2)Cc2ccco2)c(C(=O)Nc2cc(C)ccc2C)n1,inactive
14,Cc1nnc(NC(=O)CSc2nccn2-c2cccc(C)c2C)s1,inactive
15,CSc1nnc(NC(=O)c2nc(S(=O)(=O)Cc3ccc(C)cc3)ncc2Cl)s1,15.8 µM (active)
16,CCC1CCCCN1Cc1c(O)ccc2c(=O)c(Oc3ccccc3Cl)c(C(F)(F)F)oc12 (stereo unspecified),inactive
17,CCNC(=O)c1cnn(-c2ccccc2)c1-c1ccccc1,inactive
18,Cc1c(CN2CCC(CO)(CCOc3ccccc3)CC2)[nH]c2ccc(Cl)cc12,20 µM (active)
19,Cc1ccc(SCC(CC(C)C)N2CCN(CCc3ccccc3)CCC2=O)cc1 (stereo unspecified),inactive
20,O=C(Cn1c(=O)n(-c2ccc(F)cc2)c(=O)c2sccc21)Nc1cccc(C(F)(F)F)c1,inactive
21,Cc1c(CCO)sc[n+]1CC(=O)c1ccc2ccccc2c1,inactive
22,COc1ccc(CNC(=O)c2cc3c(-c4ccccc4F)nn(C)c3s2)c(OC)c1,inactive
23,Cc1cccc(OCC(O)CN2CCN(CCN3C(=O)c4cccc5cccc(c45)C3=O)CC2)c1C (stereo unspecified),12.6 µM (active)
24,CN(Cc1ccccc1)CC(O)COc1ccc(CNCc2cc3ccccc3s2)cc1 (stereo unspecified),11.2 µM (active)
25,O=C(NCc1nnnn1-c1ccc(Cl)cc1)c1ccc([N+](=O)[O-])o1,inactive
26,CCCn1nc(C(=O)NNC(=O)CSCC(=O)Nc2cc(C)on2)c2ccccc2c1=O,11.2 µM (active)

# Reference: PubChem BioAssay AID588856 (National Center for Advancing Translational Sciences (NCATS), 2011)
